Reference: PubChem BioAssay (NCATS)
Where “and” joins values, the source holds several entries; their conditions need not be identical. Equal entries are not always repeated. Inconclusive results are not listed. Calls of active or inactive are those of the source. Unless noted, the call rests on the fitted dose curve; in most records, active means well fitted curve in the direction sought with a large enough effect; inconclusive means small, poorly fitted or top-dose-only effect, or another doubt; inactive means no such curve, though single readings can be large; an effect the other way counts as inactive or inconclusive.

Legend:
[1] = molecular target: Thyroid hormone receptor beta (Homo sapiens) (UniProt P10828); assay: qHTS assay for small molecule agonists of thyroid hormone receptor beta signaling (AID 588545; calls by dose curve;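 further: 0% = DMSO only and 100% = 10 nM T3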); settings: TR-UAS-bla GripTite HEK 293, beta-lactamase ratio, agonist mode, 18 h, percent of T3 response, DMSO as zero; series mostly up to 76.7 µM
Method in brief: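 Efficacy and EC50 values derive from Hill fits of qHTS titration data, normalized to 10 nM T3 and DMSO-only wells. HEK 293 reporter cells were stimulated for 18 hrs at 37 C, with beta-lactamase activity measured by CCF4 fluorescence.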

[2] = molecular target: Retinoic acid receptor RXR-alpha (Homo sapiens) (UniProt P19793); assay: qHTS assay for small molecule antagonists of retinoid X receptor alpha signaling (AID 588546; active means well fitted inhibition curve with a large enough effect in the signal ratio, with a control signal flat, not every such curve was filed as active; the % refers to the signal ratio;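 further: cells stimulated with 9-cis-retinoic acid as agonist; on the % scale 0 is the no-effect control and ±100 the full control effect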); settings: HEK293T RXRa-UAS-bla, beta-lactamase ratio, antagonist mode
Method in brief: (§1)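 Beta-lactamase reporter inhibition, read as CCF4 fluorescence ratio (ex 405, em 460/530 nm) after 2 h at RT. HEK293T UAS-bla cells, 2500/well, were stimulated with 9-cis-RA at 500 or 100 nM final alongside test compound for 18 h at 37 C.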

[3] = molecular target: Thyroid hormone receptor beta (Homo sapiens) (UniProt P10828); assay: qHTS assay for small molecule antagonists of thyroid hormone receptor beta signaling (AID 588547; active means well fitted inhibition curve with a large enough effect in the signal ratio, with a control signal flat, not every such curve was filed as active; the % refers to the signal ratio;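 further: cells stimulated with 0.4 nM T3 agonist during compound exposure; on the % scale 0 is the no-effect control and ±100 the full control effect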); settings: TR-UAS-bla HEK293, beta-lactamase ratio, antagonist mode, 18 h
Method in brief: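 Inhibition of T3-driven (0.4nM final) beta-lactamase reporter activity was measured over 0.59 nM to 92 uM compound after 18 h at 37 C. The cells were GripTite HEK293 TR-UAS-bla in charcoal/dextran-stripped serum, with CCF4 ratio read-out and IC50 from Hill fits.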

[4] = molecular target: Voltage-gated inwardly rectifying potassium channel KCNH2 (Homo sapiens) (UniProt Q12809); assay: qHTS Assay for Small Molecule Inhibitors of the Human hERG Channel Activity (AID 588834); settings: U2OS BacMam hERG, FluxOR thallium flux fluorescence; series mostly up to 46.1 µM;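 further: top concentration of the series differs between compounds; on the % scale 0 is the no-effect control and ±100 the full control effect; lower thallium flux fluorescence means stronger hERG block; nearly all actives have a fitted effect of over 50% in size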
Method in brief: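 Blockade is seen as reduced FluxOR thallium-flux fluorescence in U2OS cells expressing hERG from a BacMam construct, in Opti-MEM with 2% FCS. Concentration-response data fitted to the Hill equation for AC50.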

[5] = molecular target: Retinoic acid receptor RXR-alpha (Homo sapiens) (UniProt P19793); assay: qHTS assay for small molecule agonists of retinoid X receptor alpha signaling (AID 588544; calls by dose curve;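 further: 0% = DMSO basal wells and 100% = reference agonist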); settings: HEK293T RXRa-UAS-bla, beta-lactamase reporter, 18 h; series mostly up to 76.7 µM
[6] = qHTS assay for small molecule antagonists of retinoid X receptor alpha signaling (AID 588546); settings: HEK293T RXRa-UAS-bla, beta-lactamase ratio, antagonist mode; measured here: W530 green channel, cytotoxicity proxy;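 further: cells stimulated with 9-cis-retinoic acid as agonist; on the % scale 0 is the no-effect control and ±100 the full control effect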
Method in brief: as §1

[7] = molecular target: Luciferin 4-monooxygenase (Photinus pyralis) (UniProt P08659); assay: Biochemical firefly luciferase enzyme assay for NPC (AID 624030); further: nearly all actives have a fitted effect of over 70% in size; further: potency means the concentration at half of the fitted maximal effect; settings: purified P. pyralis luciferase, luminescence, 5 min; series mostly up to 58.6 µM
Method in brief: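 Direct inhibition of firefly luciferase enzyme (10 nM final, 50 mM Tris Acetate) assessed by luminescence within 5 minutes. Percent activity scaled between DMSO and PTC124 positive control, with concentration-effect curves classified by fit quality and response.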

[8] = S16 Schwann cell viability assay (CellTiter-Glo assay) (AID 624031); settings: S16 rat Schwann cells viability, 24 h; series mostly up to 57.5 µM;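 further: native untransfected S16 rat Schwann cells; cellular ATP luminescence as a viability measure; plate controls were DMSO-treated cells for no effect and cell-free wells for full effect; nearly all actives have a fitted effect of over 70% in size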
Method in brief: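 Parental S16 cells, 24 h compound, 37 °C. ATP-luminescence viability; DMSO = 0% activity, empty wells as reference; curves classified by fit quality and efficacy.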

[9] = S16 Schwann cell PMP22 intronic element firefly luciferase assay (AID 624032); settings: S16 rat Schwann cells, PMP22 element FLuc, 24 h; series mostly up to 57.5 µM; further: nearly all actives have a fitted effect of over 30% in size; further: potency means the concentration at half of the fitted maximal effect
Method in brief: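 Luciferase reporter of PMP22 intronic-element expression in stably transfected S16 rat Schwann cells, read by ONE-Glo luminescence after 24 h compound exposure at 37 C. Activity scaled between DMSO (0%) and positive-control PTC124; concentration-effect curves quality-classified.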

Chain of Voltage-gated inwardly rectifying potassium channel KCNH2 (Homo sapiens) (Q12809 whole entry, looked up): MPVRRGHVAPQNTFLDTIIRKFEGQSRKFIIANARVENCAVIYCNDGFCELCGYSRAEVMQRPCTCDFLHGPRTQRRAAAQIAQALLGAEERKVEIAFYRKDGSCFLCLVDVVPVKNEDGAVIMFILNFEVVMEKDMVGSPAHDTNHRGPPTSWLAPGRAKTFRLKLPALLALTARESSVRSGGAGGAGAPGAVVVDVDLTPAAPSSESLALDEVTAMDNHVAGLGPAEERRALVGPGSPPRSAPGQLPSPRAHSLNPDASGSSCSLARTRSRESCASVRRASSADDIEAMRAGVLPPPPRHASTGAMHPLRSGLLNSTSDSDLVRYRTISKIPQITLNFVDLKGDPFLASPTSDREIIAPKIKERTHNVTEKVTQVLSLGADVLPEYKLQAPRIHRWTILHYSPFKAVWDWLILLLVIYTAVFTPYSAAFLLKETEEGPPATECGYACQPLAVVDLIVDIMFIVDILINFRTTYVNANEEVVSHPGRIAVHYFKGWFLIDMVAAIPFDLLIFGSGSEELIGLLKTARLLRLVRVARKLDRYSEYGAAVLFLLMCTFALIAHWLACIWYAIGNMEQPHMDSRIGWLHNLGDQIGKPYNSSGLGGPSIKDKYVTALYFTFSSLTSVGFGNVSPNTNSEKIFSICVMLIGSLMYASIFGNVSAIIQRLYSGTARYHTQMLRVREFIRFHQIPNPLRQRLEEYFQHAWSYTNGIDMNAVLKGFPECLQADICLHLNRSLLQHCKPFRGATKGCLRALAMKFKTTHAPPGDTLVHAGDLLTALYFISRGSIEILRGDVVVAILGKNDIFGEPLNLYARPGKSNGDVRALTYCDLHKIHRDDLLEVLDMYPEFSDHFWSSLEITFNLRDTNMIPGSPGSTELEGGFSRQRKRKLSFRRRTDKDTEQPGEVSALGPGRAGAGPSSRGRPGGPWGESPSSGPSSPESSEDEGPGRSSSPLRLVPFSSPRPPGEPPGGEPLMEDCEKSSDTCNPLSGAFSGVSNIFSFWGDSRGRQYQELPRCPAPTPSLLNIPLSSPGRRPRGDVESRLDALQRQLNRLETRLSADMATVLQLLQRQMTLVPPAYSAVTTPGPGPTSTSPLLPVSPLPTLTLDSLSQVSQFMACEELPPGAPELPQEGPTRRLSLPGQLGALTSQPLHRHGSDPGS
Chain of Thyroid hormone receptor beta (Homo sapiens) (P10828 whole entry, looked up): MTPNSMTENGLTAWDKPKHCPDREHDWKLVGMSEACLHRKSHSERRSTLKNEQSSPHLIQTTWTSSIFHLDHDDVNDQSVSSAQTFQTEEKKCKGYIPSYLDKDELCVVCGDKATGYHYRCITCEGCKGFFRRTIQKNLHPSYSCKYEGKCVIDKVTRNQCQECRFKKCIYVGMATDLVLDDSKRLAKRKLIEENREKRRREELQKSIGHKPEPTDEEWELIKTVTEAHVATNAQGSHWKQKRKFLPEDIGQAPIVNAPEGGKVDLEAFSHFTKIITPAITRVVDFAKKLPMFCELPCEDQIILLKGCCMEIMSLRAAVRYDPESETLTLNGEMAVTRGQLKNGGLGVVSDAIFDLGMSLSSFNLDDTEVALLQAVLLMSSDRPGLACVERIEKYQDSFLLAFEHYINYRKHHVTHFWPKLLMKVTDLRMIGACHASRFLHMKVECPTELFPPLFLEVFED
Chain of Retinoic acid receptor RXR-alpha (Homo sapiens) (P19793 whole entry, looked up): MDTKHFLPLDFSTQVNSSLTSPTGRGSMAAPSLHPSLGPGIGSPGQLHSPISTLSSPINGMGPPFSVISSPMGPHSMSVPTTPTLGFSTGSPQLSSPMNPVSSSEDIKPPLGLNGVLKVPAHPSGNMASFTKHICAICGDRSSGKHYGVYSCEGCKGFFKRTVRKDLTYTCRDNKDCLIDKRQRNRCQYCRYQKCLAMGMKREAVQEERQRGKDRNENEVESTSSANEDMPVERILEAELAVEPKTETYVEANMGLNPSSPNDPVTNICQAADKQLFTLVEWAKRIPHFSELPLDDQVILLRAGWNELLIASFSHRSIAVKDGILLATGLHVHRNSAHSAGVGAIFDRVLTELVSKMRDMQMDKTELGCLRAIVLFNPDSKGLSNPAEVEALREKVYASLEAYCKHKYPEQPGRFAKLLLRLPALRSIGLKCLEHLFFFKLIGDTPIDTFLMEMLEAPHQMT
Chain of Luciferin 4-monooxygenase (Photinus pyralis) (P08659 whole entry, looked up): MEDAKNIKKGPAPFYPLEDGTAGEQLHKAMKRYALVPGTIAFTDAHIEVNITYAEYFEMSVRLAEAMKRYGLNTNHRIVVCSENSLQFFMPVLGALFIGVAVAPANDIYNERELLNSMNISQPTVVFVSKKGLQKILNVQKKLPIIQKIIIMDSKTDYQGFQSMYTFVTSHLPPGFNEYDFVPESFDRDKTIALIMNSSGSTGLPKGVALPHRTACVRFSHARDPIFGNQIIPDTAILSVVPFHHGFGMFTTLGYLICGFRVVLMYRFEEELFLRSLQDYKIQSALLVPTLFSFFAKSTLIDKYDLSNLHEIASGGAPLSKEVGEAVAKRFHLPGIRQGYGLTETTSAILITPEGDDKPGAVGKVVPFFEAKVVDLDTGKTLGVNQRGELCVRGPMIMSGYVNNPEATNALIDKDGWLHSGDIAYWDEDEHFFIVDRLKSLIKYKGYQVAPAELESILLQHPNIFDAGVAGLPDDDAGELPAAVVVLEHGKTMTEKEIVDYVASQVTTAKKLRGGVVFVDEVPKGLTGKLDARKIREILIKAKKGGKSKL

CCCOC(=O)c1ccc(O)cc1
-12% and 3.27% and -2.1%: max response [6]
inactive: outcome [5] | outcome [1] | max response [2] -6.42% and -2.27% and -9.81% | activity change % (negative = inhibition) [3] -17.9% and -8.82% and 6.79% | Potency [4] | Potency [7] | Potency [8] | Potency [9]

C#CCN1C(C)=C(C(=O)OC)C(c2cccc([N+](=O)[O-])c2)C(C(=O)OCC)=C1C (stereo unspecified)
inactive: Potency [4]

CC(C)OC(=O)c1cc(C(=O)OC(C)C)cc([N+](=O)[O-])c1
-0.986%: max response [6]
inactive: max response [2] -4.84% | activity change % (negative = inhibition) [3] 6.57% | Potency [7]

c1ccc2sc(SSc3nc4ccccc4s3)nc2c1
inactive: outcome [5] | outcome [1] | max response [2] 0.434% and -6.61% | activity change % (negative = inhibition) [3] 20.1% and 3.58% | Potency [4] | Potency [7] | Potency [8] | Potency [9]
-0.16% and -14.1%: max response [6]

C=CCCCCCCCCC(=O)O
-3.51%: max response [6]
inactive: outcome [5] | outcome [1] | max response [2] -16.4% | activity change % (negative = inhibition) [3] -5.71% | Potency [4] | Potency [7] | Potency [8] | Potency [9]

O=C(O)[C@H](O)[C@@H](O)[C@H](O)[C@H](O)CO
-7.65%: max response [6]
inactive: outcome [5] | outcome [1] | max response [2] 4.17% | activity change % (negative = inhibition) [3] 19.6% | Potency [4] | Potency [7] | Potency [8] | Potency [9]

c1cnc2c(c1)ccc1cccnc12
inactive: activity change % (negative = inhibition) [3] -10.3% | Potency [4]

Nc1ccc(O)c([N+](=O)[O-])c1
-7.08% and 0.284%: max response [6]
inactive: outcome [5] | outcome [1] | max response [2] 32% and 10.1% | activity change % (negative = inhibition) [3] 3.22% and -23.9% | Potency [4]

O=c1[nH]c2cc(C(F)(F)F)ccc2n1-c1cc(C(F)(F)F)ccc1O
inactive: Potency [4]

CN(C)CCC(c1ccc(Cl)cc1)c1ccccn1 (stereo unspecified)
-0.244%: max response [6]
inactive: outcome [5] | outcome [1] | max response [2] -3.52% | activity change % (negative = inhibition) [3] -21.7% | Potency [7]

S=c1[nH]c2ccccc2s1
inactive: outcome [5] | outcome [1] | max response [2] 18% and -15.5% | activity change % (negative = inhibition) [3] -9.82% and 10.5% | Potency [4]
0.276% and 7.73%: max response [6]

Nc1ccc([N+](=O)[O-])cc1O
3.08% and -8.59%: max response [6]
inactive: outcome [5] | outcome [1] | max response [2] -3.43% and -7.43% | activity change % (negative = inhibition) [3] 10% and 1.31% | Potency [4] | Potency [7]

O=c1cc(-c2ccccc2)oc2ccccc12
-11.8%: max response [6]
inactive: outcome [5] | outcome [1] | max response [2] -22.5% | activity change % (negative = inhibition) [3] -4.06% and 9.92% | Potency [4]
active: Potency [7] 20.9 µM

O=C(O)c1cc(O)c(O)c(O)c1
inactive: outcome [5] | outcome [1] | max response [2] -2.74% | activity change % (negative = inhibition) [3] -16.5% | Potency [4] | Potency [7] | Potency [9]
3.69%: max response [6]

O=C(O)/C=C\C(=O)O
0.438%: max response [6]
inactive: outcome [5] | outcome [1] | max response [2] 2.25% | activity change % (negative = inhibition) [3] -2.36%

C#C[C@]1(O)CC[C@H]2[C@@H]3CCc4cc(O)ccc4[C@H]3CC[C@@]21C
active: Potency [9] 12.8 µM
inactive: outcome [1] | activity change % (negative = inhibition) [3] -23% | Potency [4] | Potency [8]

Oc1ccccc1O
inactive: outcome [5] | outcome [1] | activity change % (negative = inhibition) [3] -12.3% | Potency [4]

Nc1ccc(O)c(C(=O)O)c1
7.86% and -11.8%: max response [6]
inactive: outcome [5] | max response [2] 19.2% and -15.8% | Potency [4] | Potency [8] | Potency [9]

Oc1cc(O)cc(/C=C/c2ccc(O)c(O)c2)c1
inactive: Potency [4]

NCCO
inactive: outcome [5] | max response [2] 21.6% | activity change % (negative = inhibition) [3] -5.7% | Potency [4] | Potency [7]
-11.1%: max response [6]

Nc1cc(-c2ccncc2)c[nH]c1=O
-6.03%: max response [6]
inactive: outcome [5] | outcome [1] | max response [2] -6.86% | Potency [4] | Potency [7] | Potency [8] | Potency [9]

O=C(O)[C@@H]1C[C@H](C(=O)O)N1
inactive: Potency [4]

Nc1nc2ccc([N+](=O)[O-])cc2s1
0.666%: max response [6]
inactive: max response [2] 16.9% | activity change % (negative = inhibition) [3] -2.47% | Potency [4]

O=C(OCc1ccccc1)c1ccccc1
-18.5%: max response [6]
inactive: outcome [5] | outcome [1] | max response [2] -1.47% | activity change % (negative = inhibition) [3] 12.6% | Potency [4] | Potency [9]

CN(C)c1ccc(N=NS(=O)(=O)O)cc1
inactive: outcome [5] | outcome [1] | max response [2] -16.5% and -8.55% | activity change % (negative = inhibition) [3] -11.7% | Potency [4]
-9.95% and 2.36%: max response [6]
